From the supplement of paper PMC10981050 come the findings set out here.

Where a name gives a salt, the structure may show the parent alone.

The test system of the test is MOLM14. The experiment in a line: cell viability relative to vehicle control; higher = less cytotoxic. As to conditions: 10 µM; SRSF2 genotype: SRSF2 wt/wt. In short, it runs like this: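 Four leukaemia lines, as CRISPR-edited mutant clones and isogenic wild-type clones, were tested against Selleck bioactive, kinase and epigenetic probe libraries after removal of identity-inconsistent compounds. Cells were exposed to a single 10 µM dose for 48 h, and CellTiter-Glo luminescence was then read. Viability was calculated relative to the on-plate vehicle control.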
In the case of `Cc1nc(N)sc1-c1ccnc(Nc2ccc(N3CCOCC3)cc2)n1`, the cell viability came out at 4.7%.

Turning to `C=C[C@]1(C)C[C@@H](OC(=O)CSCCN(CC)CC)[C@]2(C)[C@H](C)CC[C@]3(CCC(=O)[C@H]32)[C@@H](C)[C@@H]1O` [Tiamulin], the cell viability came to 87.9%.

Turning to `C[C@@H]1CC[C@@]2(OC1)O[C@H]1C[C@H]3[C@@H]4CC=C5C[C@@H](O)C[C@@H](O)[C@]5(C)[C@H]4CC[C@]3(C)[C@H]1[C@@H]2C` [Ruscogenin], the cell viability stood at 110%.

As for `C[C@@H]1O[C@@H](O[C@H]2[C@H](O[C@H]3CC[C@@]4(C)[C@@H](CC[C@]5(C)[C@@H]4CC=C4[C@@H]6CC(C)(C)CC[C@]6(C(=O)O)CC[C@]45C)[C@]3(C)CO)OC[C@H](O[C@@H]3O[C@H](CO)[C@@H](O)[C@H](O)[C@H]3O)[C@@H]2O)[C@H](O)[C@H](O)[C@H]1O` [Pulsatilla saponin D], the cell viability was found to be 0.59%.

As to `Cc1cc(C#N)cc(C)c1Oc1nc(Nc2ccc(C#N)cc2)nc(N)c1Br` [Etravirine (TMC125)], the cell viability came out at 102%.

As to `CCCNCC(O)COc1ccccc1C(=O)CCc1ccccc1` (stereo not given) [Propafenone HCl], the cell viability is 81.2%.

On to `CN1CCN(Cc2ccc(Nc3ncc(Cl)c(Nc4ccccc4S(=O)(=O)N(C)C)n3)cc2)CC1`, for which the cell viability stood at 0.64%.

With `O=C(O)CNC(=O)c1nc(Cl)c2ccccc2c1O`, the cell viability is 89.1%.

For the compound `Cc1cc(C2CCCCC2)n(O)c(=O)c1` [Ciclopirox (Penlac)], the cell viability is 2.18%.

Take `COc1ccc(CCC(=O)Nc2nc3ccc(Cl)cc3s2)cc1OC`: the cell viability was 97.8%.

In the case of `COc1ccc(/C=C/c2cc(O)cc(O[C@@H]3O[C@H](CO)[C@@H](O)[C@H](O)[C@H]3O)c2)cc1O` [Rhapontin], the cell viability came to 99.3%.

As to `CC(C)=CCCC(C)(OC1OC(COC2OCC(O)C(O)C2O)C(O)C(O)C1O)C1CCC2(C)C1C(O)CC1C3(C)CCC(OC4OC(CO)C(O)C(O)C4O)C(C)(C)C3CCC12C` (stereo not given) [Gynostemma Extract], the cell viability worked out at 102%.

In the case of `CC1(C)CC[C@]2(C(=O)O)[C@H](O)C[C@]3(C)C(=CC[C@@H]4[C@@]5(C)CC[C@H](O)[C@@](C)(C=O)[C@@H]5CC[C@]43C)[C@@H]2C1` [Quillaic acid], the cell viability was 91.7%.

Turning to `CCN(CC)CCNC(=O)c1c(C)[nH]c(/C=C2\C(=O)Nc3ccc(F)cc32)c1C` [Sunitinib], the cell viability is 0.37%.

`CCCCCCCCCCCCCCCC(=O)O` [Palmitic acid]: the cell viability stood at 103%.

As for `C=CCS[S+]([O-])CC=C` (stereo not given) [Allicin], the cell viability stood at 99.8%.

On to `Cc1ccccc1-c1cc(N2CCN(C)CC2)ncc1N(C)C(=O)C(C)(C)c1cc(C(F)(F)F)cc(C(F)(F)F)c1` [Netupitant], for which the cell viability stood at 98.4%.

As for `CCCCCCCCCCCCCCCCOc1nc2ccc(C)cc2c(=O)o1` [Cetilistat], the cell viability is 108%.

For `C[C@H](CCC(=O)O)[C@H]1CC[C@H]2[C@@H]3[C@H](O)C[C@@H]4C[C@H](O)CC[C@]4(C)[C@H]3C[C@H](O)[C@]12C` [Cholic acid], the cell viability is 97.6%.

In the case of `CCCCC(=O)OCC(=O)[C@H]1[C@H](C)C[C@H]2[C@@H]3C[C@H](F)C4=CC(=O)C=C[C@]4(C)[C@@]3(F)[C@@H](O)C[C@@]21C` [Diflucortolone valerate], the cell viability is 96%.

Consider `CCn1cc(-c2cccc(C(F)(F)F)c2)c2sc(C(=N)NC3CCS(=O)(=O)CC3)cc2c1=O`, for which the cell viability came out at 32.3%.

With `Cc1c(CN2CCN(C(=O)[C@H](C)O)CC2)sc2c(N3CCOCC3)nc(-c3cnc(N)nc3)nc12` [Apitolisib (GDC-0980, RG7422)], the cell viability came to 21.6%.

For `CC[C@H](NC(=O)[C@H](C)NC)C(=O)N1C[C@@H](O)C[C@H]1Cc1c(-c2[nH]c3cc(F)ccc3c2C[C@@H]2C[C@H](O)CN2C(=O)[C@H](CC)NC(=O)[C@H](C)NC)[nH]c2cc(F)ccc12`, the cell viability came out at 65.4%.

For `CC1(C)O[C@H]1COc1c2ccoc2cc2oc(=O)ccc12` [Oxypeucedanin], the cell viability was 101%.

On to `CCCCCCC1CCC(=O)O1` (stereo not given), for which the cell viability was determined as 102%.

Turning to `CN1[C@@H]2CC[C@H]1C[C@@H](OC(=O)c1c[nH]c3ccccc13)C2` [Tropisetron HCl], the cell viability was 102%.

For the compound `CC1(C)[C@@H](O[C@H]2O[C@H](C(=O)O)[C@@H](O)[C@H](O)[C@H]2O[C@@H]2O[C@H](C(=O)O)[C@@H](O)[C@H](O)[C@H]2O)CC[C@]2(C)[C@H]3C(=O)C=C4[C@@H]5C[C@@](C)(C(=O)O)CC[C@]5(C)CC[C@@]4(C)[C@]3(C)CC[C@@H]12` [Ammonium Glycyrrhizate], the cell viability was found to be 98.9%.

In the case of `Cc1cc2c(F)c(Oc3ncnn4cc(OC[C@@H](C)O)c(C)c34)ccc2[nH]1`, the cell viability worked out at 104%.

Consider `CCOc1cc(N2CCC(O)CC2)ccc1Nc1ncc2c(n1)N(C)c1ccccc1C(=O)N2C`, for which the cell viability was 55.3%.

With `CCCc1nn(C)c2c(=O)[nH]c(-c3cc(S(=O)(=O)N4CCN(C)CC4)ccc3OCC)nc12` [Sildenafil citrate], the cell viability was found to be 111%.

`CC(O)C(O)c1cnc2nc(N)[nH]c(=O)c2n1` (stereo not given) [6-Biopterin]: the cell viability was 106%.

With `COc1ccc(-c2ccc3ncc4c(c3c2)n(-c2ccc(N3CCNCC3)c(C(F)(F)F)c2)c(=O)n4C)cn1`, the cell viability amounted to 0.18%.

Regarding `CO/N=C(\C(=O)N[C@@H]1C(=O)N2C(C(=O)O)=C(CSc3nnnn3C)CS[C@H]12)c1csc(N)n1` [Cefmenoxime hydrochloride], the cell viability was 98.8%.

Take `COC(=O)Nc1nc2cc(Sc3ccccc3)ccc2[nH]1` [Fenbendazole (Panacur)]: the cell viability came out at 4.51%.

Take `COc1cc2nccc(Oc3ccc(NC(=O)C4(C(=O)Nc5ccc(F)cc5)CC4)cc3)c2cc1OC`: the cell viability turned out to be 5.9%.

For `CCCCOc1c(C(=O)c2c(F)cc(C)cc2F)c[nH]c2nncc1-2`, the cell viability was found to be 87.7%.

For the compound `CCCCC(C)(O)C/C=C/[C@H]1[C@H](O)CC(=O)[C@@H]1CCCCCCC(=O)OC` (mixture of isomers) [Misoprostol], the cell viability worked out at 80.2%.

In the case of `O=c1sn(-c2cccc3ccccc23)c(=O)n1Cc1ccccc1` [Tideglusib], the cell viability amounted to 68.8%.

Regarding `O=C(COc1ccc(Cl)cc1)NC1CCC(NC(=O)COc2ccc(Cl)cc2)CC1` (stereo not drawn) [ISRIB (trans-isomer)], the cell viability came out at 98.7%.

For `CC=C(C)C(=O)O` [Tiglic acid], the cell viability turned out to be 109%.
